# Assay results: paper PMC11006913
# Changes are numbered by the printed parent chain.
# Experiments:
# Experiment in all cases: PBM; 200 nM protein, PBS
# Details in all cases: dsDNA, one strand shown
# VENTX [1] = biological target: T1, VENTX (Homo sapiens, UniProt O95231 78-163, R121Q)
# T1 sequence: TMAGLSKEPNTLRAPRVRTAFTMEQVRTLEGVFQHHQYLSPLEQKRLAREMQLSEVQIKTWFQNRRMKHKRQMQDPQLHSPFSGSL
# SIX6 [2] = biological target: T2, SIX6 (Homo sapiens, UniProt O95475 114-200, L167I)
# T2 sequence: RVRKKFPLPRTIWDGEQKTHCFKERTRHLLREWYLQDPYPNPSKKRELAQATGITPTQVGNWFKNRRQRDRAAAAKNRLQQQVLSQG
# VENTX [3] = biological target: T3, VENTX (Homo sapiens, UniProt O95231 78-163)
# T3 sequence: T1 sequence with Q44R
# SIX6 [4] = biological target: T4, SIX6 (Homo sapiens, UniProt O95475 114-200, L143V)
# T4 sequence: T2 sequence with L30V, I54L
# SIX6 [5] = biological target: T5, SIX6 (Homo sapiens, UniProt O95475 114-200, H141N)
# T5 sequence: T2 sequence with H28N, I54L
# SIX6 [6] = biological target: T6, SIX6 (Homo sapiens, UniProt O95475 114-200, T165P)
# T6 sequence: T2 sequence with T52P, I54L
# SIX6 [7] = biological target: T7, SIX6 (Homo sapiens, UniProt O95475 114-200, L167M)
# T7 sequence: T2 sequence with I54M
# SIX6 [8] = biological target: T8, SIX6 (Homo sapiens, UniProt O95475 114-200, L143M)
# T8 sequence: T2 sequence with L30M, I54L
# SIX6 [9] = biological target: T9, SIX6 (Homo sapiens, UniProt O95475 114-200, L143I)
# T9 sequence: T2 sequence with L30I, I54L
# SIX6 [10] = biological target: T10, SIX6 (Homo sapiens, UniProt O95475 114-200, T165G)
# T10 sequence: T2 sequence with T52G, I54L
# SIX6 [11] = biological target: T11, SIX6 (Homo sapiens, UniProt O95475 114-200, T139Q)
# T11 sequence: T2 sequence with T26Q, I54L
# SIX6 [12] = biological target: T12, SIX6 (Homo sapiens, UniProt O95475 114-200, T165A)
# T12 sequence: T2 sequence with T52A, I54L
# SIX6 [13] = biological target: T13, SIX6 (Homo sapiens, UniProt O95475 114-200, L167V)
# T13 sequence: T2 sequence with I54V
# SIX6 [14] = biological target: T14, SIX6 (Homo sapiens, UniProt O95475 114-200)
# T14 sequence: T2 sequence with I54L
# SIX6 [15] = biological target: T15, SIX6 (Homo sapiens, UniProt O95475 114-200, T165I)
# T15 sequence: T2 sequence with T52I, I54L
# HOXA4 [16] = biological target: HOXA4 (Homo sapiens, UniProt Q00056 201-287, W262R)
# Sequence of HOXA4 (Homo sapiens, UniProt Q00056 201-287, W262R) (Q00056 201-287 W262R): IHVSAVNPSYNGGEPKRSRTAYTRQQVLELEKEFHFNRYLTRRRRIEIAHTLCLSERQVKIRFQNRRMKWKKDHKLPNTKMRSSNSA
# VENTX [17] = biological target: T16, VENTX (Homo sapiens, UniProt O95231 78-163, Y115F)
# T16 sequence: T1 sequence with Y38F, Q44R
# HOXA4 [18] = biological target: HOXA4 (Homo sapiens, UniProt Q00056 201-287, R217L)
# Sequence of HOXA4 (Homo sapiens, UniProt Q00056 201-287, R217L) (Q00056 201-287 R217L): as the sequence (Q00056 201-287 W262R) above, with R17L, R62W counted along it
# HOXA4 [19] = biological target: HOXA4 (Homo sapiens, UniProt Q00056 201-287)
# Sequence of HOXA4 (Homo sapiens, UniProt Q00056 201-287) (Q00056 201-287): as the sequence (Q00056 201-287 W262R) above, with R62W counted along it
# HOXA4 [20] = biological target: HOXA4 (Homo sapiens, UniProt Q00056 201-287, W262F)
# Sequence of HOXA4 (Homo sapiens, UniProt Q00056 201-287, W262F) (Q00056 201-287 W262F): as the sequence (Q00056 201-287 W262R) above, with R62F counted along it
# HOXC9 [21] = biological target: HOXC9 (Homo sapiens, UniProt P31274 178-260, K195R)
# Sequence of HOXC9 (Homo sapiens, UniProt P31274 178-260, K195R) (P31274 178-260 K195R): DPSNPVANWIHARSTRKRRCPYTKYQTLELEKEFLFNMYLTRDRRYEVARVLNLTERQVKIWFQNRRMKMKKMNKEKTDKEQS
# HOXC9 [22] = biological target: HOXC9 (Homo sapiens, UniProt P31274 178-260)
# Sequence of HOXC9 (Homo sapiens, UniProt P31274 178-260) (P31274 178-260): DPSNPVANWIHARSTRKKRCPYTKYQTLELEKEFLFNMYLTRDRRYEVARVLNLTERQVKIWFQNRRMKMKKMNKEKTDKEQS
# ALX1 [23] = biological target: ALX1 (Homo sapiens, UniProt Q15699 118-204, L144V)
# Sequence of ALX1 (Homo sapiens, UniProt Q15699 118-204, L144V) (Q15699 118-204 L144V): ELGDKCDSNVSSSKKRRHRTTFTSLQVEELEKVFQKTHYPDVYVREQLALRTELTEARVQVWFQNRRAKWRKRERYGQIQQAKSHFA
# HOXC9 [24] = biological target: HOXC9 (Homo sapiens, UniProt P31274 178-260, R193K)
# Sequence of HOXC9 (Homo sapiens, UniProt P31274 178-260, R193K) (P31274 178-260 R193K): as the sequence (P31274 178-260) above, with R16K counted along it
# ALX1 [25] = biological target: ALX1 (Homo sapiens, UniProt Q15699 118-204, L144R)
# Sequence of ALX1 (Homo sapiens, UniProt Q15699 118-204, L144R) (Q15699 118-204 L144R): as the sequence (Q15699 118-204 L144V) above, with V27R counted along it
# HOXC9 [26] = biological target: HOXC9 (Homo sapiens, UniProt P31274 178-260, R222W)
# Sequence of HOXC9 (Homo sapiens, UniProt P31274 178-260, R222W) (P31274 178-260 R222W): as the sequence (P31274 178-260) above, with R45W counted along it
# ALX1 [27] = biological target: ALX1 (Homo sapiens, UniProt Q15699 118-204)
# Sequence of ALX1 (Homo sapiens, UniProt Q15699 118-204) (Q15699 118-204): as the sequence (Q15699 118-204 L144V) above, with V27L counted along it
sequence,measurement,setting,value
CGATTAAA,binding signal,VENTX [1],"10.7 upbm affinity estimate (log intensity, higher = more binding, comparable within an allelic series)"
ATGATATG,binding signal,VENTX [1],"9.57 upbm affinity estimate (log intensity, higher = more binding, comparable within an allelic series)"
same,binding signal,SIX6 [2],"11.3 upbm affinity estimate (log intensity, higher = more binding, comparable within an allelic series)"
same,binding signal,VENTX [3],"9.91 upbm affinity estimate (log intensity, higher = more binding, comparable within an allelic series)"
same,binding signal,SIX6 [4],"10.4 upbm affinity estimate (log intensity, higher = more binding, comparable within an allelic series)"
same,binding signal,SIX6 [5],"11.3 upbm affinity estimate (log intensity, higher = more binding, comparable within an allelic series)"
same,binding signal,SIX6 [6],"9.99 upbm affinity estimate (log intensity, higher = more binding, comparable within an allelic series)"
same,binding signal,SIX6 [7],"10.7 upbm affinity estimate (log intensity, higher = more binding, comparable within an allelic series)"
same,binding signal,SIX6 [8],"11.1 upbm affinity estimate (log intensity, higher = more binding, comparable within an allelic series)"
same,binding signal,SIX6 [9],"10.5 upbm affinity estimate (log intensity, higher = more binding, comparable within an allelic series)"
same,binding signal,SIX6 [10],"11.4 upbm affinity estimate (log intensity, higher = more binding, comparable within an allelic series)"
same,binding signal,SIX6 [11],"11.3 upbm affinity estimate (log intensity, higher = more binding, comparable within an allelic series)"
same,binding signal,SIX6 [12],"11.2 upbm affinity estimate (log intensity, higher = more binding, comparable within an allelic series)"
same,binding signal,SIX6 [13],"11.1 upbm affinity estimate (log intensity, higher = more binding, comparable within an allelic series)"
same,binding signal,SIX6 [14],"11.1 upbm affinity estimate (log intensity, higher = more binding, comparable within an allelic series)"
same,binding signal,SIX6 [15],"11.1 upbm affinity estimate (log intensity, higher = more binding, comparable within an allelic series)"
ACTCGTTA,binding signal,VENTX [1],"9.91 upbm affinity estimate (log intensity, higher = more binding, comparable within an allelic series)"
GGGAGGAC,binding signal,VENTX [1],"8.23 upbm affinity estimate (log intensity, higher = more binding, comparable within an allelic series)"
same,binding signal,HOXA4 [16],"9.79 upbm affinity estimate (log intensity, higher = more binding, comparable within an allelic series)"
same,binding signal,VENTX [3],"8.18 upbm affinity estimate (log intensity, higher = more binding, comparable within an allelic series)"
same,binding signal,VENTX [17],"8.28 upbm affinity estimate (log intensity, higher = more binding, comparable within an allelic series)"
same,binding signal,HOXA4 [18],"9.91 upbm affinity estimate (log intensity, higher = more binding, comparable within an allelic series)"
same,binding signal,HOXA4 [19],"10.1 upbm affinity estimate (log intensity, higher = more binding, comparable within an allelic series)"
same,binding signal,HOXA4 [20],"9.92 upbm affinity estimate (log intensity, higher = more binding, comparable within an allelic series)"
CCCCCTGA,binding signal,VENTX [1],"7.9 upbm affinity estimate (log intensity, higher = more binding, comparable within an allelic series)"
same,binding signal,HOXC9 [21],"9.31 upbm affinity estimate (log intensity, higher = more binding, comparable within an allelic series)"
same,binding signal,VENTX [3],"7.95 upbm affinity estimate (log intensity, higher = more binding, comparable within an allelic series)"
same,binding signal,VENTX [17],"7.94 upbm affinity estimate (log intensity, higher = more binding, comparable within an allelic series)"
same,binding signal,HOXC9 [22],"9.4 upbm affinity estimate (log intensity, higher = more binding, comparable within an allelic series)"
same,binding signal,ALX1 [23],"6.45 upbm affinity estimate (log intensity, higher = more binding, comparable within an allelic series)"
same,binding signal,HOXC9 [24],"9.32 upbm affinity estimate (log intensity, higher = more binding, comparable within an allelic series)"
same,binding signal,ALX1 [25],"6.47 upbm affinity estimate (log intensity, higher = more binding, comparable within an allelic series)"
same,binding signal,HOXC9 [26],"9.33 upbm affinity estimate (log intensity, higher = more binding, comparable within an allelic series)"
same,binding signal,ALX1 [27],"6.49 upbm affinity estimate (log intensity, higher = more binding, comparable within an allelic series)"
